# Laboratory results from PubChem BioAssay (NCATS).
# Inconclusive results are not listed. A number with no mark means an inactive call. Calls of active or inactive are those of the source. Calls come from the whole dose curve; as a rule, active = well fitted cell-killing curve with a large enough effect; inconclusive = small, poorly fitted or top-dose-only effect, or effect the other way; inactive = flat fitted curve, though single readings scatter.
# Test system: Tov-21-G
# Test: Primary qHTS to identify gynecologic anti-cancer compounds using libraries of approved drugs and bioactive compounds (AID 1345084); note: nearly all actives have a fitted effect of over 55% in size
# Details: Gynecologic cancer cell panel viability, ATPlite luminescence, 48 h; series mostly up to 57.5 µM; activity change, negative = cytotoxicity: at the top concentration
# Method in brief: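 Cells, 1,000 per well, plated 16 h, then exposed 48 h at 37 C to compounds. Viability by ATPlite luminescence after 15 min at room temperature.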
# % is set by controls: 0 for no effect and ±100 for the full control effect; potency is the fitted concentration of half-maximal effect.
Structure (SMILES),"activity change, negative = cytotoxicity",Potency
COc1ccc(-c2nc(-c3ccc(-c4cccc(Cl)c4)o3)[nH]c2-c2ccc(OC)cc2)cc1,-0.828%,
CC(=O)c1c(O)cc(O[C@@H]2O[C@H](CO)[C@@H](O)[C@H](O)[C@H]2O)cc1O,5.75% [at 38.5 µM],
C=C1C(O)C(O)C2(CC3C(C)=CCC4C(C)(CO)CCCC34C)OC2C1O (stereo unspecified),7.84% [at 38.5 µM],
O=C1NC(Cc2c[nH]c3ccccc23)C(=O)NC1Cc1c[nH]c2ccccc12 (stereo unspecified),4.79% [at 38.5 µM],
CC1CCC2(C=O)C(CO)=CCCC2C1(C)CC(=O)O (stereo unspecified),-9.93%,
COc1cc(C)c(C(=O)O[C@H]2[C@@H](OC(C)=O)[C@H](n3ccc(=O)[nH]c3=O)O[C@@H]2CO)c(OC)c1,7.45% [at 25.3 µM],
COC(=O)C1=CO[C@@H](O[C@@H]2O[C@H](CO)[C@@H](O)[C@H](O)[C@H]2O)[C@@H]2[C@@](C)(O)[C@@H](OC(=O)/C=C/c3ccc(O)cc3)C[C@]12O,8.82% [at 25.3 µM],
C[C@@H]([C@@H](O)c1ccc(O)cc1)N1CCC(O)(c2ccccc2)CC1,0.0846%,
N#C[C@@H]1C[C@H](F)CN1C(=O)CNC1[C@H]2CN(C(=O)c3ccc(F)cc3)C[C@@H]12 (stereo partly specified),4.47%,
C=C1CCC2C(C)(C(=O)OC)CCCC2(C)C1CCC(C)CC(=O)O (stereo unspecified),4.55% [at 38.5 µM],
C[C@@H]1C(=O)O[C@H]2C[C@]34[C@H]5C[C@@H](C(C)(C)C)[C@]36[C@@H](OC(=O)[C@H]6O)O[C@]4(C(=O)O5)[C@]21O,-3.26% [at 25.3 µM],
COC(=O)C1=COC(O[C@@H]2O[C@H](CO)[C@@H](O)[C@H](O)[C@H]2O)[C@H]2[C@@H]1[C@H](OC(=O)CCc1ccc(O)cc1)C[C@]2(C)O (stereo partly specified),0.509% [at 25.3 µM],
CC(=O)OC[C@H]1O[C@H](O[C@]2(CO)O[C@H](CO)[C@@H](OC(=O)/C=C/c3ccccc3)[C@@H]2O)[C@H](O)[C@@H](O)[C@@H]1O,2.67% [at 25.3 µM],
C=C(C)C1CC[C@]2(C(=O)O)CC[C@]3(C(=O)O)[C@H](CCC4[C@@]5(C)CC[C@H](O)C(C)(C)C5CC[C@]43C)C12 (stereo partly specified),0.454% [at 25.3 µM],
COc1cc(/C=C/C(=O)O[C@H]2[C@H](O)[C@@H](CO)O[C@@]2(CO)O[C@H]2O[C@H](CO)[C@@H](O)[C@H](O)[C@H]2O)ccc1O,0.346% [at 25.3 µM],
CC1(C(=O)O)CCCC2(C)C3CCC4CC3(CCC12)CC4=O (stereo unspecified),4.77%,

Structure (SMILES),"activity change, negative = cytotoxicity",Potency
C/C=C/C(O)C1OC(=O)CC1Nc1ccc(C(=O)O)cc1 (stereo unspecified),-0.439%,
C=C(CO[C@@H]1O[C@H](CO[C@@H]2OC[C@](O)(CO)[C@H]2O)[C@@H](O)[C@H](O)[C@H]1O)C1Cc2cc(C(C)=O)ccc2O1 (stereo partly specified),-3.04% [at 25.3 µM],
COc1ccc([C@@]2(O)c3c(ccc4c3OC(C)(CCC=C(C)C)C=C4)NC(=O)[C@@H]2OC)cc1 (stereo partly specified),-0.232% [at 25.3 µM],
C=C1C[C@]23C[C@H]1[C@@H](O)C[C@H]2[C@@]12C=C[C@H](O)[C@@](C)(C(=O)O1)[C@H]2[C@@H]3C(=O)O,-0.365% [at 38.5 µM],
C=C1C(=O)O[C@@H]2C[C@H](C)[C@@]3(O)C=C(C(C)=O)[C@]4(CC3C[C@H]12)C(=O)O[C@H]1C[C@@H](C)C(CCC(C)=O)=CC[C@H]14 (stereo partly specified),-1.02% [at 25.3 µM],
CCC(C)C(=O)OC1CC(C)C=C2C=CC(C)C(CCC(O)CC(O)CC(=O)O)C21 (stereo unspecified),-7.1% [at 25.3 µM],
OC[C@H]1O[C@@H](OCCc2ccccc2)[C@H](O[C@@H]2OC[C@](O)(CO)[C@H]2O)[C@@H](O)[C@@H]1O,-2.35% [at 25.3 µM],
CC1=C(C(=O)O)/C(=C\CO[C@@H]2O[C@H](CO)[C@@H](O)[C@H](O)[C@H]2O)C(OC(=O)/C=C\c2ccc(O)cc2)C1 (stereo partly specified),3.26% [at 25.3 µM],
CC1(C)CCCC2(C)C1C(O)C=C(CO)C2(O)CO (stereo unspecified),4.06%,
C/C=C(\C)C(=O)OCC1OC(OC2OC(COC(=O)/C(C)=C/C)C(OC3OC(CO)C(OC(=O)/C(C)=C/C)C(OC(=O)/C(C)=C/C)C3O)C(O)C2O)C(O)C(O)C1OC1OC(CO)C(OC(=O)/C(C)=C/C)C(OC(=O)/C(C)=C/C)C1O (stereo unspecified),9.19% [at 11.6 µM],
COc1c2c(c(C)c3c1C(=O)OC3)O[C@@]1(C)CCC3(C(C)(C)O)OC(=O)CC[C@]3(C)[C@H]1C2 (stereo partly specified),12.8% [at 25.3 µM],
COc1ccc(C[C@H](N)C(=O)N[C@@H]2[C@H](O)[C@H](n3cnc4c(N(C)C)ncnc43)O[C@@H]2CO)cc1,,4.47 µM (active)
OC1CCC(Nc2ncc3nc(Nc4c(F)cc(F)cc4F)n([C@H]4CCOC4)c3n2)CC1 (stereo partly specified),-15.3%,
Cn1cc(-c2ccc3nnc(Sc4ccc5nn(C)cc5c4)n3n2)cn1,3.24%,
COc1cc(N)c(Cl)cc1C(=O)NC[C@@H]1CCN2CCC[C@@H]12,7.59%,
